Screening results deposited in PubChem by several laboratories.
14-3-3 Bad inh: disrupts binding of bovine 14-3-3 zeta to phospho-Bad peptide | TR-FRET 14-3-3zeta/Dy647-pBad peptide displacement, 1 h | inhibition, % at 21.7 µM | actives 0.71% (n = 220,000);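 active = inhibition above about 70%, limit read from the data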
Target sequence (P63103 whole entry, looked up): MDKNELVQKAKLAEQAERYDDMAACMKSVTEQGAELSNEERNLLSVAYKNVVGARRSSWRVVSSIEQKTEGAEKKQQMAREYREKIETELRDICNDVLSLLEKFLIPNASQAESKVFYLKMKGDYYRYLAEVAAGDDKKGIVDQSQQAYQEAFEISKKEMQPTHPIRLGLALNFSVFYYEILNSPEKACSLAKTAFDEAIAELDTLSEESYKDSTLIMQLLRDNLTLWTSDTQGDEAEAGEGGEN
zVAD death inh: blocks zVAD induced death of L929 cells; actives 0.38% (n = 220,000); L929 zVAD necroptosis rescue, ATP luminescence, 24 h; with zVAD 60 µM; AID 1377; viability rescue, % at 10 µM;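 active = activation, scaled between plate controls, above about 75%, limit read from the data; inactive = activation under that limit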
HMGR II inh: blocks class II HMG-CoA reductase of Enterococcus faecalis; inhibition, % at 10 µM; purified E. faecalis HMGR, NADPH absorbance 340 nm kinetic; actives 0.41% (n = 190,000);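 active = inhibition above a set limit, the median over all tested compounds plus 3 SD, cut at about 9.5% in these data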;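 also: enzyme runs in reverse so mevalonate oxidation gives rising NADPH absorbance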
m-calpain inh: blocks pig calpain II enzyme activity; purified calpain II, fluorogenic peptide substrate, 30 min; inhibition, % at 16 µM; actives 0.37% (n = 220,000);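 active = inhibition above about 50%, limit read from the data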
TNF necrop inh: blocks TNF-alpha induced death of Jurkat FADD-/- cells | activation (protection from cell death), % at 10 µM | Jurkat FADD-/- TNF necroptosis rescue, ATP luminescence, 24 h; 0 = TNF only, 100 = no-TNF cells | AID 463075 | actives 0.068% (n = 220,000);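 active = activation, meaning protection from cell death, of at least 50% relative to plate controls; inactive = activation below 50%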;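 also: necroptosis triggered by 40 ng/mL TNF-alpha added together with compound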
ROMK primary: modulates human ROMK potassium channel activity | P48048 | Tet-inducible ROMK, thallium flux fluorescence; actives lie on both sides | B-score at 10 µM | actives 2% (n = 130,000) | AID 1918;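 active = signal ratio slope over the read window, or its plate-corrected B-score, at least 3 SD from the plate mean, either direction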;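 also: B-score of the F/F0 ratio slope over 7 to 12 s after thallium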
Target sequence (P48048 whole entry, looked up): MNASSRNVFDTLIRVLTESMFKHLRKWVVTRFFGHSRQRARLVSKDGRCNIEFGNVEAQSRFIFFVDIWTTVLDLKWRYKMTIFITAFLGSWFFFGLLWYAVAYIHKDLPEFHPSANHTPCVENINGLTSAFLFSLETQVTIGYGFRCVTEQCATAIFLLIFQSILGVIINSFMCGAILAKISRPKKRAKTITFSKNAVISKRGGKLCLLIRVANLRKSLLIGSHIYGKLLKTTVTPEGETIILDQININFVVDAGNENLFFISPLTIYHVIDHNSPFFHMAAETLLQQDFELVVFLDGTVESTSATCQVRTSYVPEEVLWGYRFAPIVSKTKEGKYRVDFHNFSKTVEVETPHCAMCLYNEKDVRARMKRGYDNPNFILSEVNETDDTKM
Each line names hits and unclear results; the compound was inactive in the other large screens; [ ] = another dose, or the depositor's remark. Only some compounds are listed: those with a hit (about 3% of all), similar ones and a draw of the others.

Cc1cccc2sc(N(CCCN(C)C)C(=O)CN3C(=O)c4ccccc4C3=O)nc12	none
CN1C/C(=C/c2cccnc2)C(=O)/C(=C/c2cccnc2)C1	TNF necrop inh 80, ROMK primary -3.5
CC(C)(C)n1nc2c(c1NC(=O)COc1ccc3ccccc3c1)CS(=O)(=O)C2	none (no result: 14-3-3 Bad inh)
O=C(CCc1nnc(CCCc2ccccc2)o1)NCCc1ccco1	none
C[C@H]1CC[C@H]2C(=O)N3[C@H](c4ccccc4Br)[C@@H](C)CC[C@H]3C(=O)N2[C@@H]1c1ccccc1Br	ROMK primary -4.3
Cc1cccc(C)c1OC(=O)CCN1C(=O)C2C3C=CC(C4CC34)C2C1=O (centres undefined)	none
Cc1cccc2c(C(=O)Nn3cnnc3)cc(-c3ccccc3Cl)nc12	none
CCc1ccccc1OCCCCN1CCCC1	none
O=C(Cc1ccccc1)Nn1cnc2ccccc21	14-3-3 Bad inh 78 (no result: ROMK primary)
CCc1nc(N2CCN(C(=O)c3ccco3)CC2)c2oc3ccccc3c2n1	14-3-3 Bad inh 77 (no result: ROMK primary)
COC(=O)c1cccc(NC(=O)c2cccc(OC)c2)c1	m-calpain inh 53 (no result: ROMK primary)
COCCNC(=O)c1ccc2c(c1)ncn2-c1ccc(F)c(F)c1	zVAD death inh 75
O=C(NC(=S)NCc1cccnc1)c1cc2ccccc2o1	none
CCn1c(NC(C)=O)nc2ccccc21	none
COc1ccccc1-n1cnc2cc(NCc3ccccn3)ccc21	none (no result: ROMK primary)
COc1ccc(OCC(=O)NNC(=O)c2cccnc2)cc1	14-3-3 Bad inh 92 (no result: ROMK primary)
COc1ccc(OCCOCCOc2ccc(C)cc2[N+](=O)[O-])cc1	none
CN1C(=O)c2ccc(NC(=S)NC(=O)C(C)(C)C)cc2C1=O	none (no result: ROMK primary)
CN(c1ccccc1)S(=O)(=O)c1ccc(C(=O)Nc2nccs2)cc1	none (no result: ROMK primary)
Cc1ccc2c(c1)C(C)CC(C)(C)N2C(=O)CN1CCN(C)CC1 (centres undefined)	none (no result: HMGR II inh, ROMK primary)
COc1cc(/C=C/C(=O)NC(C)CCc2ccccc2)cc(OC)c1OC (centres undefined)	none
O=C(COc1ccc(-c2nnc(N3CCCCC3)c3ccccc23)cc1)N1CCCCC1	ROMK primary -3.2
CN(C)c1ccc(/C=C/c2ccc3ccccc3[n+]2C)cc1	m-calpain inh 57 (no result: ROMK primary)
CCOC(=O)N1CCN(C(=O)CSc2ccc(-c3cccc(OC)c3)nn2)CC1	none (no result: ROMK primary)
O=C(COC(=O)c1ccc(O)cc1)Nc1ncc(Cl)cc1Cl	none
N#C/C(N)=C(/C#N)N=Cc1cccc(Cl)c1	none (no result: HMGR II inh, ROMK primary)
CCN1CCN(C(c2cccs2)C(C)NS(=O)(=O)c2ccccc2)CC1 (centres undefined)	m-calpain inh 57
COc1ccc(C2c3cc(OC)c(OC)cc3CCN2C2CC(=O)N(c3ccccc3)C2=O)cc1OC (centres undefined)	none
Cc1ccc(C(=O)/C=C/c2ccccc2[N+](=O)[O-])cc1	none
Cc1nn(CC#N)c(=O)n1-c1ccccc1F	none
Cc1cc(Nc2ccc([N+](=O)[O-])cc2)nc2ccccc12	none
CCn1nc(C(=O)OCC(=O)c2c[nH]c3ccccc23)c2ccccc2c1=O	m-calpain inh 56
O=C(Nc1ccc(NC(=S)NC(=O)c2cccs2)cc1)c1ccccc1	none
O=C(CN1CCCCCC1)Nc1ccc(F)c(F)c1	14-3-3 Bad inh 72 (no result: zVAD death inh)
CS(=O)(=O)c1cnc(-c2ccccc2)nc1-c1ccc(Cl)c(Cl)c1	14-3-3 Bad inh 73
COc1ccc(N=Cc2[nH]c3ccccc3c2O)cc1	none
CCOC(=O)C1CCCN(C(=O)CSc2ccc(NC(C)=O)cc2)C1 (centres undefined)	m-calpain inh 63
COc1ccc(C(=O)Oc2cccnc2)cc1OC	14-3-3 Bad inh 73 (no result: ROMK primary)
CC1(C)CC(=O)C2=C(C1)OC(N)=C([N+](=O)[O-])C2c1cccs1 (centres undefined)	none (no result: ROMK primary)
Cc1ccc(C)c2[nH]c(=O)c(CN(Cc3cccs3)C(=S)NCc3ccco3)cc12	none
O=C(O)CSc1nnnn1-c1ccccc1	none
O=C1OCC/C1=C\OCCCO/C=C1\CCOC1=O	none (no result: HMGR II inh)
CC(/C=C1\SC(=S)N(c2ccc(C(=O)O)cc2)C1=O)=C\c1ccccc1	m-calpain inh 73 (no result: HMGR II inh)
COc1cc(S(=O)(=O)Nc2ccc(C)cc2)ccc1NC(=O)c1ccncc1	none
Cc1ccc(NC(=O)c2cc(N3C(=O)C4CCCCC4C3=O)ccc2N2CCOCC2)cc1 (centres undefined)	m-calpain inh 68
O=C(CCCN1C(=O)/C(=C\c2ccccc2)SC1=S)Nc1ccc(O)cc1	none
Cc1ccc(C(C#N)c2ccc3c(C(F)(F)F)cc(C(F)(F)F)nc3n2)cc1 (centres undefined)	m-calpain inh 55 (no result: ROMK primary)
c1cc2c3c(cccc3c1)NC1(CCCCCC1)N2	none (no result: ROMK primary)
COc1ccccc1-c1nnc(NC(=O)c2ccc3c(c2)OCO3)s1	14-3-3 Bad inh 71
O=C(N/N=C/C(Cl)=C\c1ccccc1)c1cnccn1	none
CC(C)NCC(O)(c1ccc(Cl)cc1)c1ccc(Cl)cc1	HMGR II inh 13
O=C(Nc1cnn(C23CC4CC(CC(C4)C2)C3)c1)c1cnn2c(C(F)(F)F)cc(-c3ccco3)nc12	14-3-3 Bad inh 77 (no result: ROMK primary)
CCS(=O)(=O)N1CCN(C(C)CCc2ccccc2)CC1 (centres undefined)	14-3-3 Bad inh 70
O=C(Cn1nc(C(=O)O)c2ccccc2c1=O)Nc1ccc2c(c1)C(=O)c1ccccc1C2=O	14-3-3 Bad inh 80 (no result: HMGR II inh, ROMK primary)
CCOC(=O)Cn1c(=O)cc(C)c2cccc(C)c21	m-calpain inh 73
CCC(=O)NCC(c1cccs1)N1CCOCC1 (centres undefined)	14-3-3 Bad inh 85 (no result: ROMK primary)
Cc1cc(C)c2c(-n3cccc3)c(C(=O)NNS(=O)(=O)c3ccc(Cl)cc3)sc2n1	none (no result: ROMK primary)
CC1(C)OCC(COC(=O)Nc2cccnc2)([N+](=O)[O-])CO1	none
CCCCN(C(=O)Cc1cccs1)c1nnc(-c2cccnc2)s1	14-3-3 Bad inh 71
COc1cc(CO)c(Br)cc1OCC(N)=O	14-3-3 Bad inh 82
CCCCNC(=O)C(Cc1ccccc1)NS(=O)(=O)c1ccc2c(c1)c(=O)n(C)c(=O)n2C (centres undefined)	none (no result: ROMK primary)
CCC(C)N1CCN(C(=O)c2cccs2)CC1 (centres undefined)	14-3-3 Bad inh 70
CCC(C)C(=O)Nc1nnc(SCC(=O)Nc2ccc(F)cc2)s1 (centres undefined)	none
O=[N+]([O-])c1ccc(Nc2cccc(F)c2)nc1	TNF necrop inh 70
COC(=O)CN1C(=S)N(c2ccc(OC)cc2)C(=O)/C1=C/c1ccc(OC)cc1	none
Cc1c(N)cc(N)cc1C(=O)O	14-3-3 Bad inh 84 (no result: HMGR II inh, ROMK primary)
CN(NS(=O)(=O)c1ccc(Cl)cc1)c1ncc(C(F)(F)F)cc1Cl	none
CC1CC(C)CN(C(=O)CSc2nnc(-c3ccc(Cl)cc3)o2)C1 (centres undefined)	zVAD death inh 83 (no result: ROMK primary)
CC1(C)C(C=C(Cl)Cl)C1C(=O)Nc1ccc([N+](=O)[O-])cc1 (centres undefined)	m-calpain inh 53
COc1ccc(OC)c(/C=N/NC(=O)Cc2nc3ccccc3[nH]2)c1	none
Nn1c(Cc2cccc3ccccc23)nnc1SCc1ccc(Cl)c(Cl)c1	m-calpain inh 55 (no result: zVAD death inh)
